Laboratory results published in the supplement of paper PMC11219838.
Unmarked numbers belong to inactive results.

How the values were obtained:
Details in all cases: 60 µM; 5 days; temperature: 20 °C
Meloidogyne hapla J2 = test: proportion of mobile M. hapla J2 relative to DMSO control (fraction of DMSO control); higher = more viable, less nematicidal, active = 0.7 or less
Outline: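 Compound was pinned to 60 µM final (0.6% v/v DMSO) into 96-well wells, each holding about 25 M. hapla J2 in distilled water. Plates were sealed and shaken for 5 days at 20 °C and 200 rpm, then given 2 µL 1 M NaOH per well. Microscopic mobility scores were normalised to the mean of the plate's own DMSO wells, eight per plate, with two biological replicates averaged.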

[1] = tested on: Caenorhabditis elegans dauer (daf-2(e1370)); test: proportion of mobile C. elegans dauer larvae relative to DMSO control (fraction of DMSO control); higher = more viable, less nematicidal, active = 0.63 or less; extreme values may be limits of the assay
Outline: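 Compound was added by pinning to 60 µM final, giving 0.6% v/v DMSO, in 96-well plates containing about 20 C. elegans dauers per well in liquid NGM. These dauers came from synchronized larvae held on MYOB plates with E. coli OP50 for 48 h at 25 °C. Plates were sealed and shaken at 200 rpm at 20 °C for 5 days. Under a dissection microscope, the proportion of mobile worms was scored relative to DMSO wells, and two biological replicates were averaged.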

Ditylenchus dipsaci = test: proportion of mobile D. dipsaci (mixed stage) relative to DMSO control (fraction of DMSO control); higher = more viable, less nematicidal, active = 0.86 or less; extreme values may be limits of the assay
Outline: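 Mobility values are relative to DMSO controls and are averages of two biological replicates. For each well of a 96-well plate, about 20 D. dipsaci worms, grown on pea plants in Gamborg B-5 agar and funnel-extracted into water, were dispensed in distilled water. Plates received pinned compound at 60 µM final with 0.6% v/v DMSO and were sealed and shaken at 200 rpm for 5 days at 20 °C before 2 µL 1 M NaOH was added and mobile worms were scored by microscope.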

Compound	proportion of mobile M. hapla J2 (Meloidogyne hapla J2)	proportion of mobile C. elegans dauer larvae [1]	proportion of mobile D. dipsaci (Ditylenchus dipsaci)
CC1CC(C)CN(C(=O)CSc2nnc(-c3cccc(Cl)c3)o2)C1 (centres undefined)	1.04	1	1
CC(C)(C)c1ccc(-c2nc(-c3ccncc3)no2)cc1	1.03	1	1
Brc1ccc(-c2noc(-c3cccs3)n2)o1	0.7 (active)	0.5 (active)	1
O=C(CSc1nnc(-c2ccco2)o1)Nc1ccccc1F	0.933	1	1
Brc1cccc(-c2nc(-c3cccnc3)no2)c1	1.01	1	1
Cc1ccc(-c2noc(-c3ccc(Br)o3)n2)s1	0.965	1	1
Cc1cc(OCc2nc(-c3ccncc3)no2)cc(C)c1Cl	0.78	1	1
COc1ccc(-c2noc(COc3ccc(C4CCCCC4)cc3)n2)cc1	0.62 (active)	1	1
COc1ccc(-c2noc(-c3ccc(C)c(Cl)c3)n2)cc1	0.986	1	1
CCc1ccc(NC(=O)CSc2nnc(-c3ccc(Cl)cc3Cl)o2)cc1	0.785	1	1
CCc1nnc(NC(=O)CSc2nnc(-c3ccc(Cl)cc3Cl)o2)s1	0.875	1	1
Cc1ccc(-c2noc(COc3ccc(C)cc3C)n2)cc1	1.02	1	1
COc1nc(C)ccc1-c1noc(-c2ccc(C(C)(C)C)cc2)n1	0.926	1	1
